Records with an inconclusive call do not appear. A call without a number means that no potency is given here. Calls of active or inactive are those of the source. Calls follow the shape of the dose curve; as a rule, active = well fitted curve in the direction sought with a large enough effect; inconclusive = small, poorly fitted or top-dose-only effect, or another doubt; inactive = no such curve, though single readings can be large; an effect the other way counts as inactive or inconclusive.

Chain of Ubiquitin carboxyl-terminal hydrolase 2 (Homo sapiens) (O75604 whole entry, looked up): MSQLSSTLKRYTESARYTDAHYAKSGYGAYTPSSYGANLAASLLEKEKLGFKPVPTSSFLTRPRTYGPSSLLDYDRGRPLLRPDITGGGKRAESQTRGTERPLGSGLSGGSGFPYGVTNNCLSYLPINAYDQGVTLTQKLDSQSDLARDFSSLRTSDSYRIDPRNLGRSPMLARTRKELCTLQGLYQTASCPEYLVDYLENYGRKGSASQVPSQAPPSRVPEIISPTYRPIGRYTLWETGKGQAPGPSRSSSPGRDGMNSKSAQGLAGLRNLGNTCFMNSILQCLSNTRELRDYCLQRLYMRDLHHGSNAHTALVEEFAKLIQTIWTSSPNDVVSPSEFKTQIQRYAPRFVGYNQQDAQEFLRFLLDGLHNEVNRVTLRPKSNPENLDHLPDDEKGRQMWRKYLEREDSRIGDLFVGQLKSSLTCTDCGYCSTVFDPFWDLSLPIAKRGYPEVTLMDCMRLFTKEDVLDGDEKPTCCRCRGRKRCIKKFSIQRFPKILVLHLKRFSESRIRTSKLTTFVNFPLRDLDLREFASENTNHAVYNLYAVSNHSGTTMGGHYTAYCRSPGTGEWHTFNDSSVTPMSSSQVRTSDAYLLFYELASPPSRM

Tested on in one assay: not listed separately
Nature of the assay: Cytometry Cell-Based qHTS for Inhibitors of the mTORC1 Signaling Pathway in MEF cells (AID 2668). Also: potency is read from the fitted curve at half-maximal effect. The following applies: mTORC1 pathway readout; series mostly up to 38.3 µM. The essentials: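 WT MEFs (Tsc2-/-, p53-/- stably re-expressing WT Tsc2) in DMEM + 10% FBS received compounds 24 hrs after plating, for 24 hrs at 37 degree Celsius. Fixed cells stained with Alexa-488 anti-phospho-rpS6 Ser235/236 and propidium iodide; laser-scanning cytometry read-out.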
For orientation: Quantitative high-throughput screening tests each substance at several concentrations.
Consider `CN(C)CCCO[C@@H]1[C@H]2OC(C)(C)O[C@H]2O[C@@H]1[C@H](O)CO`, for which the Potency entry was “inactive”. On the same count and under the same terms, then `NC[C@H]1O[C@@H](n2cnc3c(N)ncnc32)[C@H](O)[C@@H]1O`, with “inactive”; and `O=C1NC(=O)/C(=C/c2ccc3nccnc3c2)S1`, with 16.5 µM (active).

As for `CCNC(=O)[C@H]1O[C@@H](n2cnc3c(N)nc(NCCc4ccc(CCC(=O)O)cc4)nc32)[C@H](O)[C@@H]1O`, the Potency result was “inactive”. Consider `CC(C)NC[C@@H](O)c1ccc(O)c(O)c1`, for which the Potency result is “inactive”.

In the case of `COc1ccc2c(c1)CCC1C2CC[C@@]2(C)C1CC[C@@H]2NCCCCCCN1C(=O)CCC1=O` (some centres not stated), the Potency is 4.65 µM (active). Still for that read-out and setting: then `CC(N)C(=O)OC(C)(C)Cc1ccc(Cl)cc1` (configuration not stated), with “inactive”. Same read-out and setting: then `OC[C@H]1O[C@@H](n2cnc3c(NC4CCCC4)ncnc32)[C@H](O)[C@@H]1O`, with “inactive”; and `O=P(O)(O)C(Cl)(Cl)P(=O)(O)O`, with “inactive”; and `Cc1cc(NC2CCCCC2)nc(-n2nc(C)cc2C)n1`, with “inactive”. On the same count and under the same terms, then `NCC1OC(O[C@H]2[C@H](O)[C@@H](OC3C(O)C(N)CC(N)C3OC3OC(CO)C(O)C(O)C3N)O[C@@H]2CO)C(N)C(O)C1O` (some centres not stated), with “inactive”; and `CN1C2CC(OC(=O)[C@H](CO)c3ccccc3)CC1C1OC12` (some centres not stated), with “inactive”. In the case of `C=CC(C)=C[C@@]1(C)SC(=O)C(C)=C1O`, the Potency result is “inactive”. On the same count and under the same terms, next, `CC(C)CC(NP(=O)(O)O[C@@H]1O[C@@H](C)[C@H](O)[C@@H](O)[C@H]1O)C(=O)NC(Cc1c[nH]c2ccccc12)C(=O)O` (some centres not stated): “inactive”; `CSc1ccccc1N1CCN(CCCCCC(=O)NC2CCCc3ccccc32)CC1` (configuration not stated): 11.7 µM (active); `C=C[C@H]1CN2CC[C@@H]1C[C@@H]2[C@@H](O)c1ccnc2ccc(OC)cc12`: “inactive”. The same measure, in the same setting: next, `O=C1/C(=C/c2ccsc2)CC/C1=C\c1cccs1`: “inactive”. On the same count and under the same terms, next, `CNc1ncnc2c1ncn2[C@@H]1O[C@H](CO)[C@@H](O)[C@H]1O`: “inactive”. As for `N#C/C(=C\c1ccc(-c2cc(Cl)ccc2Cl)o1)C(=O)Nc1cccc2ncccc12`, the Potency entry was “inactive”. Same read-out and setting: next, `CCN(CC)c1ncnc2c1ncn2[C@@H]1O[C@H](COP(=O)(O)OP(=O)(O)C(Br)(Br)P(=O)(O)O)[C@@H](O)[C@H]1O`: “inactive”.

The target in a further assay is Ubiquitin carboxyl-terminal hydrolase 2 (Homo sapiens) (UniProt O75604). Briefly: qHTS Validation Assay for Inhibitors of Ubiquitin-specific Protease USP2a Using CHOP2 as the Reporter (AID 463106). Conditions: USP2a cleavage of CHOP2 reporter, enzymatic; series mostly up to 38.3 µM. The essentials:
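Inhibition is expressed relative to NEM as the full-inhibition control, with concentration-response curves classed by fit quality, magnitude and activity. Enzyme (USP2 core, 10nM) meets 25nM Ub-CHOP2 after compound preincubation; readings are taken at 60min.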
Consider `CN(C)CCCO[C@@H]1[C@H]2OC(C)(C)O[C@H]2O[C@@H]1[C@H](O)CO`, for which the Potency entry is “inactive”. With `CCCC1(C)C(C#N)(C#N)C1(C#N)C#N`, the Potency result is “inactive”. Same read-out and setting: next, `COc1ccccc1N1CCN(CCN(C(=O)c2ccc(I)cc2)c2ccccn2)CC1`: “inactive”; `CCCCCCCCc1ccc(-c2ccc(C(=O)O)cc2)cc1`: “inactive”; `O=C(CCCCCN1CCN(c2ccccc2-c2ccccc2)CC1)NC1CCCc2ccccc21` (configuration not stated): “inactive”. The same measure, in the same setting: next, `NC[C@H]1O[C@@H](n2cnc3c(N)ncnc32)[C@H](O)[C@@H]1O`: “inactive”. On to `NS(=O)(=O)C#Cc1ccccc1`, for which the Potency entry was “inactive”.

For `O=C1NC(=O)/C(=C/c2ccc3nccnc3c2)S1`, the Potency result was “inactive”. As for `CCNC(=O)[C@H]1O[C@@H](n2cnc3c(N)nc(NCCc4ccc(CCC(=O)O)cc4)nc32)[C@H](O)[C@@H]1O`, the Potency entry was “inactive”. Still for that read-out and setting: then `CC(C)NC[C@@H](O)c1ccc(O)c(O)c1`, with “inactive”; and `Cc1ccc(S(=O)(=O)/C=C/C#N)cc1`, with “inactive”; and `COc1ccc2c(c1)CCC1C2CC[C@@]2(C)C1CC[C@@H]2NCCCCCCN1C(=O)CCC1=O` (some centres not stated), with “inactive”. The same measure, in the same setting: then `CC(N)C(=O)OC(C)(C)Cc1ccc(Cl)cc1` (configuration not stated), with “inactive”; and `Cn1ncc(S(=O)(=O)Cc2ccccc2)c(Br)c1=O`, with “inactive”. On the same count and under the same terms, then `CC(=O)/C=C1\C(=O)N(C)c2ccccc21`, with “inactive”. `OC[C@H]1O[C@@H](n2cnc3c(NC4CCCC4)ncnc32)[C@H](O)[C@@H]1O`: the Potency result was “inactive”. The same measure, in the same setting: then `O=P(O)(O)C(Cl)(Cl)P(=O)(O)O`, with “inactive”. Same read-out and setting: then `CC[C@@H](C)[C@H]1O[C@]2(CC[C@H]1C)C[C@@H]1C[C@@H](CC=C(C)[C@@H](O[C@H]3C[C@H](OC)[C@@H](O[C@H]4C[C@H](OC)[C@@H](O)[C@H](C)O4)[C@H](C)O3)[C@@H](C)C=CC=C3CO[C@@H]4[C@H](O)C(C)=C[C@@H](C(=O)O1)[C@]34O)O2`, with “inactive”; and `Nc1ncnc2c1c(I)cn2[C@@H]1C[C@H](N)[C@@H](O)[C@H]1O`, with “inactive”. As for `Cc1cc(NC2CCCCC2)nc(-n2nc(C)cc2C)n1`, the Potency entry was “inactive”. Still for that read-out and setting: then `N=c1ccn2c(n1)O[C@H]1[C@H](O)[C@@H](CO)O[C@H]12`, with “inactive”. Still for that read-out and setting: next, `NCC1OC(O[C@H]2[C@H](O)[C@@H](OC3C(O)C(N)CC(N)C3OC3OC(CO)C(O)C(O)C3N)O[C@@H]2CO)C(N)C(O)C1O` (some centres not stated): “inactive”.

These data come from PubChem BioAssay (NCATS).
